Source: PubChem
ALDH1A1 block – qHTS Assay for Inhibitors of Aldehyde Dehydrogenase 1 (ALDH1A1) | Aldehyde dehydrogenase 1A1 (Homo sapiens), P00352 | Purified ALDH1A1, NADH fluorescence, propionaldehyde substrate | Potency, µM (highest dose often 75.3 µM), hits mostly inhibitors | hit rate 7.3% among 220,000; active = well fitted inhibition curve with a large enough effect, not every such curve was filed as active; inconclusive = small, poorly fitted or top-dose-only effect, or another doubt; inactive = no such curve, though single readings can be large or run the other way
KDM4E inh – qHTS Assay for Inhibitors of Human Jumonji Domain Containing 2E (JMJD2E). Lysine-specific demethylase 4E (Homo sapiens), B2RXH2. JMJD2E catalytic domain, FDH-coupled NADH fluorescence (FDH is formaldehyde dehydrogenase). Potency, µM (titrated, usually from 57.1 µM), hits mostly inhibitors. hit rate 1.6% among 230,000. AID 2147, 2009; active = well fitted inhibition curve with a large enough effect, not every such curve was filed as active; inconclusive = small, poorly fitted or top-dose-only effect, or another doubt; inactive = no such curve, though single readings can be large or run the other way; also: nearly all actives have a fitted effect of over 50% in size
Target sequence (B2RXH2 1-337 limits assumed): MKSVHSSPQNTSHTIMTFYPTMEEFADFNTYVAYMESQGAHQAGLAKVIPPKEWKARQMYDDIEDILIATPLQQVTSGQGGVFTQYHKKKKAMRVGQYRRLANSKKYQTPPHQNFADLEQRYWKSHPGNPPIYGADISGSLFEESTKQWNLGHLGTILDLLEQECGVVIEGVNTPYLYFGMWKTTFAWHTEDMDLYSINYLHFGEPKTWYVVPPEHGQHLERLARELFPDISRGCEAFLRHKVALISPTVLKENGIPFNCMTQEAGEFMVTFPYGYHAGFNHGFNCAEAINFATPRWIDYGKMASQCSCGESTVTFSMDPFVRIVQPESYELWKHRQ
Tau fluor cs – Counterscreen qHTS for Inhibitors of Tau Fibril Formation, Fluorescence Polarization | hit rate 0.93% among 280,000 | Potency, µM (top dose mostly 57.7 µM) | AID 1463, 2008 | tau K18 P301L Alexa594 fluorescence, heparin fibrillization; also: nearly all actives have a fitted effect of over 55% in size
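Human tau K18 P301L (15 uM unlabeled, 0.24 uM Alexa 594-labeled) in 100 mM sodium acetate pH 7 with 20 uM heparin, 6 hr at 37 C. ThT 30 uM added, 1 hr ambient; Alexa 594 FP and total fluorescence read at 555/632 nm.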
Tau ThT inhib – qHTS for Inhibitors of Tau Fibril Formation, Thioflavin T Binding; recombinant tau K18 P301L (four-repeat tau fragment), heparin-induced fibrillization, ThT fluorescence; Potency, µM (doses to about 57.4 µM), hits mostly inhibitors; hit rate 2.1% among 270,000; also: nearly all actives have a fitted effect of over 55% in size
Target sequence (P10636 561-689 P618L limits assumed): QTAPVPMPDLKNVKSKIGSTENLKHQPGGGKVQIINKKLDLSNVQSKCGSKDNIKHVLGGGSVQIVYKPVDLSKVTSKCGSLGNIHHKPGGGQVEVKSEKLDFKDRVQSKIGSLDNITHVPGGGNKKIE
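Aggregation was driven by heparin (20 uM final) acting on recombinant tau […] bearing P301L in 100 mM sodium acetate pH 7; fibrils were detected with Thioflavin T.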
Tau fibril FP – qHTS for Inhibitors of Tau Fibril Formation, Fluorescence Polarization; Potency, µM (doses to about 57.7 µM), most hits filed as inhibitors; hit rate 0.39% among 280,000; K18 P301L tau heparin fibrillization, Alexa594 FP, 6 h; also: nearly all actives have a fitted effect of over 55% in size
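Human tau K18 […] P301L fragment, 15 uM unlabeled plus 0.24 uM Alexa 594-labeled tau (final), with compound and 20 uM heparin in 100 mM sodium acetate pH 7; 6 hr at 37 C, then Alexa 594 FP read.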
HPGD block – qHTS Assay for Inhibitors of HPGD (15-Hydroxyprostaglandin Dehydrogenase) | purified HPGD, NADH fluorescence kinetic, PGE2 substrate | Potency, µM, most hits filed as inhibitors | hit rate 4.3% among 150,000; active = well fitted inhibition curve with a large enough effect, not every such curve was filed as active; inconclusive = small, poorly fitted or top-dose-only effect, or another doubt; inactive = no such curve, though single readings can be large or run the other way
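20 nM HPGD preincubated 15 min at room temperature with compound in 50 mM Tris-HCl pH 8, 0.01% Tween 20. Started with 1 mM NAD+ and 30 uM prostaglandin E2; NADH fluorescence (360/450 nm) read 5 times over 30-s intervals, last minus first.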
Each line names hits and unclear results; the compound was inactive in the other large screens; ! = not active in a repeat; [ ] = another dose, or the depositor's remark. The list is not random: actives were taken first. Their share in the collection is about 9.9%. Unless noted, calls follow the shape of the dose curve; as a rule, active = well fitted curve in the direction sought with a large enough effect; inconclusive = small, poorly fitted or top-dose-only effect, or another doubt; inactive = no such curve, though single readings can be large; an effect the other way counts as inactive or inconclusive.

S=C(NCC1CCCO1)N1CCN(c2ccccc2)CC1 (stereo not given)	none (no result: HPGD block)
CCCCC1=CC2=C(c3ccco3)C(=O)C(C)(OC(=O)c3ccc(OC)cc3)C(=O)C2=CN1CC1CC1 (stereo not given)	KDM4E inh inconclusive, Tau fluor cs inconclusive, Tau ThT inhib 16µM!
CN(C)S(=O)(=O)c1ccc(NC(=O)CN2CCOCC2)cc1	none (no result: ALDH1A1 block, HPGD block)
Cc1nn(C)c(C)c1/C=N/NC(=O)c1csc2ccccc12	ALDH1A1 block 22.4µM, Tau ThT inhib inconclusive
N#Cc1cc(N)ccc1Sc1ccc(Cl)cc1	KDM4E inh inconclusive, Tau fluor cs 16µM[quencher], HPGD block inconclusive
Clc1ccc(-c2ccc(C=Nc3ccc(N4CCOCC4)cc3)o2)c(Cl)c1	Tau ThT inhib inconclusive (no result: HPGD block)
Cc1ccc2c(CC(=O)Nc3c(C(=O)c4ccc(F)cc4)oc4ccccc34)coc2c1	none (no result: ALDH1A1 block, KDM4E inh, HPGD block)
O=S(=O)(c1cccc(Cl)c1Cl)N1CCCCC1	none
Cc1ccc(S(=O)(=O)NCCOCCNS(=O)(=O)c2ccc(C)cc2)cc1	ALDH1A1 block 13µM
CCOC(=O)C1CCCN(C(=O)CCc2ccccc2)C1 (stereo not given)	ALDH1A1 block inconclusive (no result: HPGD block)
COc1ccc(S(=O)(=O)N(C)CC(=O)N2CCN(Cc3ccccc3)CC2)cc1C	ALDH1A1 block 16µM
c1ccc(Cc2nnc3sc(-c4ccc5c(c4)OCCO5)nn23)cc1	ALDH1A1 block inconclusive, KDM4E inh inconclusive, Tau ThT inhib inconclusive, HPGD block inconclusive
O=C(Nc1ccc(Cl)cn1)c1cc(S(=O)(=O)N2CCCCC2)ccc1Cl	ALDH1A1 block 28µM, KDM4E inh inconclusive
CCCOC(=O)CSc1nnc(-c2ccccc2)o1	none (no result: ALDH1A1 block, KDM4E inh, HPGD block)
O=C1Nc2ccc(I)cc2/C1=C/c1cc(Br)c(O)c(Br)c1	Tau fluor cs 14µM![quencher], Tau ThT inhib 4µM, Tau fibril FP inconclusive, HPGD block 3.5µM
COc1ccc2[nH]c3ccccc3c2c1	ALDH1A1 block inconclusive, KDM4E inh inconclusive, Tau fluor cs inconclusive, Tau ThT inhib inconclusive, HPGD block inconclusive
CN1C(=O)C(=C2CCCCCC2)SC1=S	ALDH1A1 block inconclusive, Tau ThT inhib inconclusive
COc1cc(Cl)c(C)cc1NC(=O)Cn1cnc2sc(C)c(S(=O)(=O)N3CCCCC3)c2c1=O	Tau fluor cs inconclusive (no result: ALDH1A1 block, KDM4E inh, HPGD block)
Cc1ccc(S(=O)(=O)CCSc2n[nH]c(=O)n2-c2ccccc2)cc1	ALDH1A1 block 20µM (no result: HPGD block)
O=C1CN(CC(=O)Nc2ccc(SC(F)F)cc2)CCN1	none
Cc1ccc(NC(=O)/C(C#N)=C/c2ccc(-c3ccc(Cl)c(C(=O)O)c3)o2)cc1C	Tau ThT inhib 4.47µM (no result: ALDH1A1 block, KDM4E inh, HPGD block)
C=CCN=C1SC(CC)C(=O)N1S(=O)(=O)c1ccc(C)cc1 (stereo not given)	ALDH1A1 block 6.3µM
Cc1cc(/C=c2/sc3nc4ccccc4n3c2=O)c(C)n1-c1ccccn1	ALDH1A1 block 12.6µM, KDM4E inh inconclusive, Tau ThT inhib inconclusive
CC(=O)O[C@@H]1[C@@]2(C)O[C@H]2CC[C@]23O[C@H]2[C@H](OC3=O)C2=C(C)C(=O)O[C@@]21O	ALDH1A1 block 28µM, Tau ThT inhib inconclusive
CCCOc1ccc(C(=O)C(c2ccccc2)N2CCOCC2)cc1 (stereo not given)	ALDH1A1 block 13µM, HPGD block inconclusive
O=C(CN1CC(=O)Nc2ccccc21)Nc1ccc(F)c(F)c1	ALDH1A1 block 6.3µM, KDM4E inh inconclusive (no result: HPGD block)
CCCC(=O)Nc1nc(-c2ccc(Cl)s2)cs1	none (no result: HPGD block)
Cc1cc(C(=O)OCC(N)=O)c(C)n1-c1ccccc1	none (no result: HPGD block)
COC(=O)C(NC(=O)c1cccnc1Cl)C(C)C (stereo not given)	none (no result: ALDH1A1 block, Tau ThT inhib, HPGD block)
CC(=O)OCC(=O)Nc1ccc(C(C)=O)cc1	ALDH1A1 block inconclusive
COc1cc(/C=C2/SC(=Nc3ccc(O)cc3)NC2=O)ccc1O	Tau fluor cs inconclusive, Tau ThT inhib 4.5µM, Tau fibril FP inconclusive (no result: HPGD block)
